SMILES strings stand for the structures. Among all 2,100 compounds or so, about 590 (28%) were called active. Another 42% or so got no clear call; they are omitted. The call rests on the fitted dose curve; in most records, active means well fitted inhibition curve with a large enough effect; inconclusive means small, poorly fitted or top-dose-only effect; inactive means flat fitted curve, though single readings scatter. This is one part of the list.
Potency means the concentration at half of the fitted maximal effect.

Chain of DNA dC->dU-editing enzyme APOBEC-3F (Homo sapiens) (Q8IUX4 whole entry, looked up): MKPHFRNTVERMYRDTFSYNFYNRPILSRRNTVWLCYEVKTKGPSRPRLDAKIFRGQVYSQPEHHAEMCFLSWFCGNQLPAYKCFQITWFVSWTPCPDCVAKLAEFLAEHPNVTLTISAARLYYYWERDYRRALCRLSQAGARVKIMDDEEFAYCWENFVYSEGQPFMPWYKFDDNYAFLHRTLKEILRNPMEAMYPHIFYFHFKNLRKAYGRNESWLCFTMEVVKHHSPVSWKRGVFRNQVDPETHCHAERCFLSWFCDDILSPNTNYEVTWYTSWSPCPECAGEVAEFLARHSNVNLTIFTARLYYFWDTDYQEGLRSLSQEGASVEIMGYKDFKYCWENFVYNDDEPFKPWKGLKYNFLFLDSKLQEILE

In this assay the target is DNA dC->dU-editing enzyme APOBEC-3F (Homo sapiens) (UniProt Q8IUX4). Description: qHTS for inhibitors of Vif-A3F interactions: Cherry picks. Further: nearly all actives have a fitted effect of over 70% in size.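 On max response: % of control where 0% means no effect; active compounds raise eYFP fluorescence by blocking Vif-driven A3F loss.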 Conditions: HeLa A3F-eYFP + Vif (tagged APOBEC3F with the HIV-1 protein that degrades it), eYFP fluorescence, 24 h. A digest of the protocol:
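HeLa cells stably expressing A3F-eYFP plus Vif, cultured overnight, then exposed to compounds at several concentrations for 24 h at 37 deg C. Reduced Vif-driven degradation read as rising eYFP fluorescence (488 nm ex/500-530 nm em) by laser-scanning cytometry; MG132 as positive control.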
(In general: Quantitative high-throughput screening tests each substance at several concentrations.)
For the molecule `COc1ccc(OC)c(NC(=O)c2sc3nc(Cc4ccccc4)cc(C(F)(F)F)c3c2N)c1`, the Potency is 8.2 µM (active).

For the molecule `CNc1ccc(/C=C/c2ccnc3ccccc23)cc1`, the Potency was 14.6 µM (active).

Consider `CCN1CCc2nc3sc(C(=O)c4ccccc4)c(N)c3cc2C1`, for which the Potency is 16.4 µM (active).

Take `CN1CCN(c2nc3ccccc3nc2NS(=O)(=O)c2ccc(Br)cc2)CC1`: the max response is -2.09% (inactive).

On to `Cc1ccc(/C=N/NC(=O)c2nc3nc(C)cc(C)n3n2)cc1`, for which the max response is 1.02% (inactive).

In the case of `COc1cccc(C2=CC(c3cccs3)n3nnnc3N2)c1` (stereo not drawn), the Potency is 6.27 µM (active).

As to `Cc1ccc(S(=O)(=O)N2CCCCC2CCNC(=O)C(=O)NCc2ccco2)cc1` (stereo not drawn), the max response is -26.1% (inactive).

On to `Cn1c(/C=C/c2ccc([N+](=O)[O-])o2)nc2ccccc2c1=O`, for which the Potency is 16.4 µM (active).

For the molecule `O=C(NCc1ccccc1)c1cccc2c1C(=O)c1ccc(/C=C/c3ccccc3)cc1S2(=O)=O`, the Potency was 16.4 µM (active).

As to `Cn1c(=S)c2[nH]c(SCCN3CCCC3)nc2n(C)c1=O`, the max response is 0.53% (inactive).

With `COC(=O)c1cnc(Nc2cc(C)ccc2OC)c2ccccc12`, the max response was -22% (inactive).

Take `Cc1cc(/C=C2\SC(=S)N(C)C2=O)c(C)n1-c1ccccc1O`: the Potency is 20.6 µM (active).

For `CCN(CC)c1ccc2cc(-c3nc(-c4ccccc4)no3)c(=O)oc2c1`, the Potency is 3.66 µM (active).

`Cc1ccc(S(=O)(=O)CCSc2nc(C)cc(C(F)(F)F)c2C#N)cc1`: the Potency is 15.8 µM (active).

Regarding `CC(=O)Nc1ccc(NC(=O)C/C(C)=N/NC(N)=S)cc1`, the max response is 0.646% (inactive).

For `CCCCCCn1c(=O)[nH]c2nc3cc(N)ccc3nc2c1=O`, the max response is -0.0141% (inactive).

In the case of `COc1cc(OC)c(/C=C/c2ccnc3ccccc23)c(OC)c1`, the Potency is 14.6 µM (active).

As for `O=S(=O)(Nc1nc2ccccc2nc1OCC(F)(F)F)c1cccs1`, the max response is -0.45% (inactive).

Consider `COc1cc(N(C)C)c(OC)cc1/C=C/c1ccnc2ccccc12`, for which the Potency is 20.6 µM (active).

Take `COc1ccc(NC(=O)C2Cc3c(-c4cccc(C(C)=O)c4)ccnc3O2)cn1` (stereo not drawn): the max response was -25.1% (inactive).

Turning to `Cc1cc(C)c(C(=O)N(CCN(C)C)CC2CCCN(Cc3ccccc3F)C2)o1` (stereo not drawn), the max response is 2.52% (inactive).

On to `CC1=CN2C(=N)/C(=C/c3ccc([N+](=O)[O-])o3)C(=O)N=C2S1`, for which the Potency was 14 µM (active).

In the case of `COc1cc(OC)cc(C(=O)Nc2ccc(N3CCN(C(=O)c4cccs4)CC3)cc2)c1`, the max response is -11.5% (inactive).

Consider `COC(=O)[C@@H]1Cc2c([nH]c3ccccc23)C(C)(C)N1C(=O)CCl`, for which the max response is -14.3% (inactive).

On to `CCCSc1nnc(N2C(=O)C(O)=C(C(=O)c3ccco3)C2c2ccccc2F)s1` (stereo not drawn), for which the max response is -6.1% (inactive).

On to `COc1cccc(NC(=O)c2sc3nc(C)c(C(=O)Nc4ccc(C)cc4C)c(-c4ccco4)c3c2N)c1`, for which the max response is -5.66% (inactive).

Regarding `Cc1ccc(C(=O)Nc2sc(Cc3ccc4c(c3)OCO4)c(C)c2C(N)=O)cc1`, the Potency is 6.51 µM (active).

For `COc1cc2c(cc1OC)C1=CC(=O)C(=O)N1C(C)(C)C2`, the Potency is 14 µM (active).

In the case of `Clc1ccsc1-c1csc(-c2cccnc2)n1`, the max response is -27.5% (inactive).

On to `C=C1C(=O)O[C@H]2C1CC[C@@](C)(O)C13C=CC(C)(C21)C1(C3)C(=O)O[C@@H]2C3C(C)=CCC3[C@](C)(O)C[C@H](OC(C)=O)C21` (stereo partly drawn), for which the max response was -25.3% (inactive).

Turning to `Cc1nc2c3cc(F)ccc3n(Cc3ccccc3)c2s1`, the Potency was 4.98 µM (active).

On to `COc1cccc(/C=N/n2c(C3CCCCC3)n[nH]c2=S)c1O`, for which the max response was 2.43% (inactive).

Consider `CCC(=O)Nc1nonc1-c1nc2ccccc2n1Cc1ccccc1`, for which the max response was -26.4% (inactive).

As for `CSc1cccc(NC(=O)c2cc3c(COC(C)=O)cnc(C)c3oc2=O)c1`, the max response is -5.04% (inactive).

As to `CN(C)c1ccc(C=Cc2nccc3ccccc23)cc1`, the Potency is 11.2 µM (active).

As for `CCCCN(C(=O)c1ccc([N+](=O)[O-])s1)c1c(N)n(CCCC)c(=O)[nH]c1=O`, the max response was 3.55% (inactive).

`Cc1ccc(Nc2nc(Cl)c(C=O)s2)cc1Cl`: the Potency is 23.1 µM (active).

Turning to `C#CCSc1nc(-c2cccs2)ccc1C#N`, the max response is -28.5% (inactive).

In the case of `Cc1cc(C)cc(NC(=O)Cn2cc(C(=O)C3CCCCC3)c3ccccc32)c1`, the Potency is 18.4 µM (active).

Regarding `COc1ccc(N=Cc2c(O)c3ccccc3n2C(C)=O)cc1`, the Potency was 20.6 µM (active).

On to `CCOc1ccccc1N1CC(c2nc3ccccc3n2Cc2c(C)cc(C)cc2C)CC1=O` (stereo not drawn), for which the max response was -7.39% (inactive).

Regarding `CSc1nc(N)c(C#N)c(-c2ccccc2Cl)c1C#N`, the max response is -19.1% (inactive).

On to `Fc1cccc(F)c1/C=N/NC(=S)Nc1cccnc1`, for which the max response was -0.429% (inactive).

Take `COc1cc(OC)c(C2Nc3cccc4cccc(c34)N2)c(OC)c1`: the max response is -0.492% (inactive).

On to `Cc1ccc2nc(C)c(C(=O)NN=C3CCCCCC3)n2c1`, for which the max response is -15.2% (inactive).

Regarding `Cc1cc(N2CCCC2)ccc1/C=C1\NC(=S)N(C)C1=O`, the Potency is 1.84 µM (active).

As for `CCOC(=O)c1csc(NC(=O)c2cc(-c3ccccn3)nc3ccccc23)n1`, the max response is -1.96% (inactive).

As for `C[N+](C)(C)CCC(=O)N1C/C(=C/c2ccccc2)C(=O)/C(=C\c2ccccc2)C1`, the max response was -12.6% (inactive).

As for `Oc1sc(C=Nc2ccccc2)c2ccccc12`, the Potency is 20.6 µM (active).

As for `CC[n+]1ccccc1/C=C1\Sc2ccc(C)cc2N1C`, the Potency is 23.1 µM (active).

Regarding `CC(=O)N1CCc2nc3sc(C(=O)c4ccc(F)cc4)c(N)c3c(C(F)(F)F)c2C1`, the Potency is 20.6 µM (active).

`COc1cc(/C=C2\SC(=S)N(NC(=O)c3ccc(O)c(OC)c3)C2=O)ccc1O`: the max response is -7.15% (inactive).

For the molecule `COc1cccc(C2CC(c3ccccc3)=NN2S(=O)(=O)c2ccc(C)cc2)c1OC` (stereo not drawn), the max response was -28.4% (inactive).

As for `N#CCSc1ccccc1NC(=O)COc1ccc(-c2nnco2)cc1`, the Potency was 17.7 µM (active).

Consider `COc1ccc(NC(=O)c2sc3nc(-c4ccc(OC)cc4)cc(C(F)(F)F)c3c2N)cc1`, for which the Potency was 1.3 µM (active).

For the molecule `CN1/C(=C/C=C(C#N)C#N)C(C)(C)c2ccccc21`, the Potency is 18.4 µM (active).

Consider `Cc1ccc(S(=O)c2ccc([N+](=O)[O-])c3nonc23)cc1` (stereo not drawn), for which the Potency was 18.4 µM (active).

For `Cc1cccc(C)c1NC(=S)NC(C)CCc1ccccc1` (stereo not drawn), the max response was 1.36% (inactive).

Values taken from PubChem BioAssay AID651814 (National Center for Advancing Translational Sciences (NCATS), 2012).
